A selection: hits, their analogues and other compounds. The true share with any hit is near 3.7%.
GDH-TPI counter-1 = GDH-TPI coupled enzyme inhibition counter-screen. GDH-TPI coupled enzyme counterscreen, NADH absorbance. inhibition, % at 4.8 µM. 360,000 tested, 1.2% active. AID 588335; in the data active means inhibition above about 30%;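 further: 0% = DMSO wells and 100% = wells lacking the enzyme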
FBA Mtb inh = inhibitors of M. tuberculosis fructose-bisphosphate aldolase; 360,000 tested, 2.3% active; purified M. tuberculosis FBA, fluorescence read-out; P9WQA3; inhibition, % at 1 µM;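 further: 0% = vehicle and 100% = reference inhibitor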
Mtb UGM inh = inhibitors of M. tuberculosis UDP-galactopyranose mutase | P9WIQ1 | purified UGM, fluorescence polarization probe displacement | inhibition, % at 10 µM | 320,000 tested, 0.06% active; in the data active means inhibition above about 10%, passing the limit was not always enough
Mtb bLac sens = beta-lactam sensitization of Mtb H37Rv | M. tuberculosis H37Rv growth with meropenem, percent inhibition | inhibition, % at 25 µM | 330,000 tested, 0.27% active | AID 434955; call rule not given here;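 further: growth measured after seven days incubation then overnight dye step; 0% = bacteria only wells and 100% = bacteria with antibiotic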
Rv3671c inh = Rv3671c (M. tuberculosis) protease inhibition; P9WHR9; inhibition, % at 5.96 µM; 320,000 tested, 0.048% active; in the data active means inhibition above about 38%;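 further: extracellular domain of Rv3671c used as enzyme; 0% = enzyme with DMSO and 100% = no enzyme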
Target sequence (P9WHR9 whole entry, looked up, the tested form may be a part): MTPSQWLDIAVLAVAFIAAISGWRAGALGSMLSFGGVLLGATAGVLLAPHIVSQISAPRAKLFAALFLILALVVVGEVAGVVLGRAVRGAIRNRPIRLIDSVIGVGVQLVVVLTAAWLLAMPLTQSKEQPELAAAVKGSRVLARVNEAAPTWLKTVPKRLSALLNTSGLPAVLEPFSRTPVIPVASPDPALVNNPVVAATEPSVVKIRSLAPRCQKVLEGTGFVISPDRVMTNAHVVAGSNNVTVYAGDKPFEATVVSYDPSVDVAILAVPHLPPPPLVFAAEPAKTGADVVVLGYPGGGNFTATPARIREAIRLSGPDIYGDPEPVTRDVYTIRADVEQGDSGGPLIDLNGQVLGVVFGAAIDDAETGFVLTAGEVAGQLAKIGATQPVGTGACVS
FadD28 binding = M. tuberculosis FadD28 bisubstrate binding inhibition; FadD28 bisubstrate probe binding, fluorescence polarization; inhibition, % at 12.5 µM; 360,000 tested, 0.22% active; in the data active means inhibition above about 8.5%, passing the limit was not always enough
Mtb FBA inh conf = Mtb FBA inhibition, confirmed; purified M. tuberculosis FBA, fluorescence read-out; shares compounds with FBA Mtb inh; 5,600 tested, 78% active; AID 651616; inhibition, % at 1 µM;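 further: 0% = vehicle wells and 100% = reference inhibitor wells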
GDH-TPI counter-2 = counter-screen for M. tuberculosis FBA inhibitors: GDH-TPI coupled enzyme inhibition | inhibition, % at 1 µM | shares compounds with FBA Mtb inh | AID 652141 | GDH-TPI coupled enzyme counterscreen, fluorescence | 5,600 tested, 81% active; in the data active means inhibition above about 10%
An asterisk follows results filed as active; ? = inconclusive; . = no result given; + = active, no number. Unless noted, no stated cut-off is given here; in the data, active means inhibition above about 27%; inactive means the rest.

SMILES	GDH-TPI counter-1	FBA Mtb inh	Mtb UGM inh	Mtb bLac sens	Rv3671c inh	FadD28 binding	Mtb FBA inh conf	GDH-TPI counter-2
COC(=O)c1ccc(OC)c(OC2CCCC2)c1	6	3	2	1	5	-1	.	.
NC(=O)c1nc[nH]c1C(=O)Nc1cccc(NC(=O)c2cccc(C(F)(F)F)c2)c1	5	-3	1	-3	-42	-4	.	.
CC(=O)c1c(COC(=O)c2ccncc2)nc2ccccc2[n+]1[O-]	13	-1	3	-13	2	0	.	.
C/C=C(\C)C(=O)OC1c2c(ccc3ccc(=O)oc23)OC(C)(C)C1OC(C)=O (stereo unspecified)	19	9	1	0	-5	-4	.	.
Cc1cc(C)n2nc(C(=O)OCC(=O)c3ccccc3)nc2n1	0	28*	1	-11	-1	-2	95*	68*
Fc1ccc2[nH]c3c(Cl)ncnc3c2c1	0	40*	-1	-3	-1	-2	164*	158*
O=C(Nc1ccc(Cl)c(Cl)c1)Nc1ccccc1C(=O)O	-1	52*	3	-6	-22	-8	35*	19*
CC(C)(C)NCC(=Cc1ccccc1)C(=O)c1ccccc1	-9	-1	.	.	.	-6	.	.
O=C(Cc1ccc(Cl)cc1)Nc1ccc(-c2nnc(-c3ccco3)o2)cc1	19	59*	-3	10	-20	-4	38*	31*
O=C1C2C3C=CC(CC3)C2S(=O)(=O)C2C3C=CC(CC3)C12 (stereo unspecified)	4	1	.	.	.	-1	.	.
COc1cccc(-c2nn(-c3ccc(C)cc3)cc2C(=O)NCC2CCCO2)c1 (stereo unspecified)	8	7	-2	7	6	-1	.	.
CCOc1ccc(NC(=O)COc2ccc(-n3cnnn3)cc2)cc1	-7	2	1	74	-2	-4	.	.
O=c1cc(-c2ccccc2)c2cc(Cl)c(O)c(CN3CCOCC3)c2o1	7	9	2	1	-4	1	.	.
CCc1c(C)c2ccc(OCC(=O)NCC3CCC(C(=O)O)CC3)cc2oc1=O (stereo unspecified)	19	79*	-2	-1	0	0	56*	36*
COc1cc2cc(Oc3ccc4ccc(=O)oc4c3)c(=O)oc2cc1O[C@@H]1O[C@H](CO)[C@@H](O)[C@H](O)[C@H]1O	19	16	-3	2	0	?	.	.
CCOc1ccc(-c2cc(C(=O)NCCCN3CCOCC3)c3ccccc3n2)cc1	25	35*	-3	-8	-4	1	116*	88*
C=CCn1c(SCC(=O)N(C(C)CC)C2CCS(=O)(=O)C2)nc2ccccc2c1=O (stereo unspecified)	2	1	.	.	.	-1	.	.
Clc1ccc(-c2cn3cc(Cl)ccc3n2)cc1	-3	6	-2	5	-2	-5	.	.
Brc1ccc(-c2nnc(-c3ccc4c(c3)OCO4)o2)o1	16	9	0	44	1	-2	.	.
Cc1ccc(C(O)c2ncc(-c3cccc4ccccc34)[nH]2)cc1F (stereo unspecified)	1	27*	.	.	.	-1	19	13*
CCOc1c2ccc(C(=O)NCc3ccc4c(c3)OCO4)cc2nn1CC	8	51*	1	11	-4	-2	102*	84*
c1ccc(-c2c(-c3ccccc3)n(Cc3ccco3)c3ncnc(NCCCn4ccnc4)c23)cc1	2	9	0	100	7	-5	.	.
CCN(CC)C(=O)[C@H]1C[C@H](CC(=O)NCCCOC)C(=O)N2CCc3c([nH]c4cc(-c5ccco5)ccc34)[C@]12C	7	43*	.	.	.	0	59*	31*
[O-]/C(=C(\C(=S)Nc1cccc2ccccc12)[n+]1cccc(CO)c1)c1ccc(Cl)s1	3	31*	.	.	.	-4	151*	129*
C=C(Cl)COc1ccc2c(CC)cc(=O)oc2c1	8	28*	1	10	-1	-6	+	+
Cc1cc(N2CCOCC2)nc2ccc(NC(=O)CCC(=O)N3CCCC(C)C3)cc12 (stereo unspecified)	15	54*	2	2	1	-2	114*	84*
Brc1ccc(-c2nnc(-c3ccco3)o2)cc1	8	60*	0	59	5	-3	149*	145*
COc1ccc2cc(C(=O)C3CCCN(Cc4cnc(C)s4)C3)ccc2c1 (stereo unspecified)	9	41*	-1	32	0	-4	+	+
